Most compounds without a hit are left out; they make up all but 4.2% or so of the library.
VDR inh = inhibitors of human vitamin D receptor; P11473; VDR-SRC2-3 peptide fluorescence polarization, 2 h; Potency, µM, inactives show max response, negative = inhibition, usual class: inhibitors; 0.93% of 400,000 active
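Signal is fluorescence polarization, reporting how far test compounds block the interaction of VDR with the SRC2-3 coregulator peptide after a 2 h room-temperature incubation.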
PLK1 PBD block = PLK1 (human) polo-box domain binding inhibition. 2.8% of 360,000 active. Potency, µM, without a hit: max response, negative = inhibition, hits mostly inhibitors. Plk1 PBD binding of FITC phosphopeptide, fluorescence polarization. P53350. AID 720504; note: series mostly up to about 57 µM; nearly all actives have a fitted effect of over 65% in size
Target sequence (P53350 whole entry, looked up, the tested form may be a part): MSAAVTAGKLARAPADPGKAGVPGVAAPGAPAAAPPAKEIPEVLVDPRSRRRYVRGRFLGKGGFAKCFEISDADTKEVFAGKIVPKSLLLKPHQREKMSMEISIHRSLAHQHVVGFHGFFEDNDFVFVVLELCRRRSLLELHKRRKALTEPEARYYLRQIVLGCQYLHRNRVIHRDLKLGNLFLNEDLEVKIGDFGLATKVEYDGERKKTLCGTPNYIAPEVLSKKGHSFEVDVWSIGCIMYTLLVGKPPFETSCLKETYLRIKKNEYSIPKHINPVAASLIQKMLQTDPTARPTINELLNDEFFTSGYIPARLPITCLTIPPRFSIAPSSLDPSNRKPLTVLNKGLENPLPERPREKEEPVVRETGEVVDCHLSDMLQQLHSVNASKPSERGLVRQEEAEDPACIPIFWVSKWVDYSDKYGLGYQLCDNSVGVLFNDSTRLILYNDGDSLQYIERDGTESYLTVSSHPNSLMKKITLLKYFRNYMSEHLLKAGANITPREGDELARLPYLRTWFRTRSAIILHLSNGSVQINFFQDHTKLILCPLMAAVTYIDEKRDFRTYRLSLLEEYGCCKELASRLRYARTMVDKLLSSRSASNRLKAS
Sfp inh = Sfp phosphopantetheinyl transferase inhibition | Q9F4F7 | 3.5% of 310,000 active | AID 1490 | Potency, µM, for inactives: largest response in the series, negative = inhibition, most hits filed as inhibitors | Biochemical Sfp PPTase activity, qHTS;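 note: the enzyme is Sfp with the accession as filed and its product quenches rhodamine fluorescence; 0% = enzyme reaction without inhibitor and -100% = no enzyme wells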
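With Hepes-Na pH 7.6 buffer containing 10 mM MgCl2, Sfp (15 nM) modified BHQ-2-YbbR (12.5 uM) using rhodamine-CoA (5 uM). Two reads 30 minutes apart at 525/598 nm yielded each well's rate.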
ALOX12 inh = ALOX12 (human) lipoxygenase inhibition | purified 12hLO, xylenol orange hydroperoxide absorbance | 1.1% of 580,000 active | P18054 | Potency, µM (top dose mostly 108 µM), inactives show top-dose activity change, negative = inhibition, most hits filed as inhibitors | AID 1671190
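Purified human 12hLO at 150 nM in 25 mM Hepes, 0.01% Triton X-100, pH 7.0, preincubated 15 min at room temperature with compound. Reaction started with 40 uM arachidonic acid, 30 min at room temperature. Hydroperoxide measured by Fe-xylenol orange, 573/405 nm absorbance ratio.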
* = called active by the depositor; ? = inconclusive; / = no result given; ! = not confirmed by another sample; [ ] = dose if it differs, or a comment. Calls come from the whole dose curve; as a rule, active = well fitted curve in the direction sought with a large enough effect; inconclusive = small, poorly fitted or top-dose-only effect, or another doubt; inactive = no such curve, though single readings can be large; an effect the other way counts as inactive or inconclusive. Unless noted, % is set by controls: 0 for no effect and ±100 for the full control effect; potency is the fitted concentration of half-maximal effect.

SMILES	VDR inh	PLK1 PBD block	Sfp inh	ALOX12 inh
O=C(c1ccc(-c2cccc(Cl)c2)o1)N1CCN(c2ccc([N+](=O)[O-])cc2)CC1	?	27µM*	-23%	9%
CCOC(=O)c1cnc2ccc(OC)cc2c1Nc1ccc(N2CCN(C)CC2)cc1	-4%	6.7µM*	-8%	?
CC(=O)C1=C(C)N(Cc2ccc(Br)cc2)C(=S)NC1c1cccc(F)c1 (stereo not given)	/	/	/	45µM*
Cc1ccc(C(C[N+](=O)[O-])c2c(C)[nH]n(-c3ccccc3)c2=O)cc1 (stereo not given)	45µM*	-28%	-16%	?
CCc1nc(SCC(=O)c2cccs2)c2oc3ccccc3c2n1	-20%	-8%	35µM*	0%
CC(C)(C)OC(=O)N1CCC(c2cc(=O)n3[nH]cc(C(=O)Nc4ccc(F)c(Cl)c4)c3n2)CC1	-6%	24µM*	8%	-19%
COc1cccc(CNc2ccc(S(N)(=O)=O)cc2)c1OCc1ccccc1F	-14%	-12%	-5%	-10%
CCNCc1ccc(-c2ccccc2)o1	/	/	/	16µM*!
O=C(Nc1ccc(NC(=O)c2cccs2)c(Cl)c1)c1cccs1	11%	-1%	9%	19%
CCSc1nc2c(c(-c3ccc(C)o3)c1C#N)CCCC2	-2%	-15%	?	?
O=C(Nc1nc2ccc(Cl)cc2s1)c1ccc(Br)o1	3%	-11%	3%	-2%
Cc1ccc(OCCn2cc(/C=N/NC(=O)c3ccncc3)c3ccccc32)cc1	8%	15µM*	0%	3%
Cc1c(/C=C(/C#N)c2ccccn2)cc(C#N)n1C	/	/	/	35µM*
COCCCNC(=O)Cn1cnc2sc(C)c(S(=O)(=O)N3CCC(C)CC3)c2c1=O	-5%	/	/	-18%
CCOC(=O)c1c2c(c(=S)n(-c3ccccc3)c1N)CCC2	-4%	-8%	13µM*	?
CCN1C(=O)N[C@@H](c2ccc(Br)cc2)C(C(C)=O)=C1C	-1%	-1%	3%	6%
O=C(/C=C/c1ccccc1)N1CCOCC1	5%	-1%	4%	5%
Cc1cc(C)c2nc(SCC(=O)NCCC3=CCCCC3)cc(C)c2c1	-13%	?	3%	16µM*
O=C(CSc1nc2ccccc2s1)NCc1cc([N+](=O)[O-])ccc1O	?	19µM*	/	?
CC(=O)Oc1c(Br)cc(N(C(C)=O)S(=O)(=O)c2ccccc2)c2ccccc12	-6%	27µM*	35µM*	13µM*
CS(=O)(=O)c1ccc2nc(NC(=O)c3ccco3)sc2c1	0%	-3%	2%	-20%
COc1ccccc1-c1ccc(=O)n(CC(=O)NC2CCc3ccccc32)n1 (stereo not given)	0%	-11%	35µM*	-8%
Cc1c(Cc2ccc3c(c2)OCO3)sc(NC(=O)C2CC2)c1C(N)=O	50µM*	3.8µM*	20µM*	?
O=C(CSc1nc(Cc2ccccc2)nc2ccccc12)c1ccc2c(c1)OCCO2	2%	-8%	-14%	20%
S=C(NCCN1CCOCC1)N1CCN(c2cccc(Cl)c2)CC1	-10%	?	?	5.6µM*
SMILES	VDR inh	PLK1 PBD block	Sfp inh	ALOX12 inh
O=C(c1ccco1)N1C(=O)c2cccc3cccc1c23	-5%	5.3µM*	9%	-28%
COc1ccc(CNC(=O)C(C)N2CCN(c3ccc(C(C)=O)cc3)CC2)cc1 (stereo not given)	-6%	-9%	-6%	-5%
Cc1cc(CSc2nnc(-c3cccnc3)n2Cc2ccco2)on1	/	/	/	-1%
CCOC(=O)c1cc2c(C)n(-c3ccc(OCC)cc3)c(C)c2ccc1=O	-8%	-8%	79µM*	40µM*
CC(=O)c1sc(NCCOc2ccc(C)cc2)nc1C	-11%	-4%	-17%	-20%
NC(C(=O)O)C(CC(=O)O)c1ccc(Cl)cc1 (stereo not given)	2%	/	50µM*	1%
Cc1ccc(/C=N/NC(=S)NC(C)C)o1	-7%	-20%	1%	0%
COc1ccc(Cl)cc1NC(=O)C/C(C)=N/NC(=O)CC#N	-21%	27µM*	-9%	1%
CC1C(=O)N2CCCc3cc(S(=O)(=O)N(Cc4ccccc4)c4ccccc4)cc1c32 (stereo not given)	/	/	/	10µM*
Cc1noc(C)c1S(=O)(=O)N1CCC(N(C(=O)C2CC2)C2CCOCC2)CC1	/	/	/	-4%
CCC(=O)Nc1ccc(SC#N)cc1C	-35%	13µM*	-5%	-19%
COC(=O)c1nn(-c2ccc(OC)cc2)c(=O)cc1NN	-7%	-6%	5%	?
COC(=O)C1=C(C(=O)OC)[C@@H]2N(Cc3ccccc3)c3ccccc3[C@@]23C[C@@H](C(=O)OC)N(C(C)=O)C3=N1	2%	-5%	16%	?
CCC(=O)N1c2ccc(S(=O)(=O)CCC(=O)NCc3ccccc3OC)cc2CC1C (stereo not given)	-14%	/	/	?
COc1cc(/C=C/C(=O)O)cc(S(=O)(=O)Nc2ccc(F)cc2)c1OC	-17%	-10%	-2%	-17%
CCOc1ccc(OCc2cccc(C(=O)Nc3ccc(CN4CCCCC4)cc3)c2)cc1	-1%	-19%	13µM*	?
COc1cc(OC)c(OC)cc1/C=C1\CCC/C(=C\c2cc(OC)c(OC)cc2OC)C1=O	-13%	1%	-12%	?
CN1CCN(C(=S)NC(=O)c2ccc(-c3ccccc3)cc2)CC1	-7%	10%	-25%	-22%
NC(=O)NCCC1=CCCCC1	0%	-4%	14%	-24%
C=C(C1=CCN(S(=O)C(C)(C)C)[C@@H]1CCO)c1ccccc1 (stereo not given in full)	-12%	-11%	/	?
O=C(COc1ccc2ccccc2c1)Nc1cccc(C(=O)Nc2ccccc2C(=O)O)c1	-8%	24µM*	7%	?
O=C(O)/C=C/c1ccc(S(=O)(=O)NCc2cccnc2)cc1	?	24µM*	15%	0%
O=C(/C=C/C(=O)c1ccc(Cl)cc1)c1ccccc1	/	/	/	2.5µM*
N#C/C(=C/c1ccc(/C=C(\C#N)C(N)=O)cc1)C(N)=O	/	/	/	6%
COc1ccccc1NS(=O)(=O)c1cc(NC(=O)C2CC2)ccc1N1CCOCC1	/	/	-4%	/
SMILES	VDR inh	PLK1 PBD block	Sfp inh	ALOX12 inh
COc1cccc2sc3cc(C#CC4(O)CCCCC4)ccc3c(=O)c12	0%	0%	/	-29%
CCCn1c(SCC(=O)NC(=O)NCc2ccco2)n[nH]c1=O	/	/	22µM*	/
Nc1c(C(=O)NCC2CCCO2)sc2nc3c(c(-c4ccco4)c12)CC/C3=C\c1ccco1 (stereo not given)	?	?	32µM*	?
Cc1nc(SCC(=O)NC(=O)NC2CCCCC2)nc(C)c1C	-3%	-26%	50µM*	0%
Cc1ccc2oc(=O)c3c4cc(O)c(O)cc4oc3c2c1	/	/	9%	/
O=C(COc1ccc(C(=S)N2CCOCC2)cc1Cl)Nc1ccccc1Cl	-4%	?	20µM*	120%
FC(F)(F)c1ccccc1-c1nc(NCc2cccnc2)c2ccccc2n1	?	/	-9%	45µM*
Cc1cc(C)n2nc(C(=O)OCC(=O)c3ccccc3Cl)nc2n1	-15%	-4%	/	-14%
COc1ccc(N2CCN(CC(O)COc3c(OC)cccc3OC)CC2)cc1 (stereo not given)	1%	5%	-2%	40µM*!

Bioassay records (PubChem BioAssay)
